Laboratory results: PubChem BioAssay (NCI)
About 79,000 compounds went through this panel and 15% of them were active in at least one assay; those are over-represented in the sample as a whole. The source made the active and inactive calls. No stated cut-off is given here; in the data, active means growth inhibition above about 70%; inactive means the rest.

Experiments:
[1] = NCI Yeast Anticancer Drug Screen. Data for the rad52 strain (AID 147);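 further: 0% = growth of vehicle-treated control cultures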; conditions: S. cerevisiae rad52 mutant growth inhibition, active compounds read high
Summary of the method: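 Compounds are applied to a genetically defined yeast strain lacking normal DNA damage repair, and inhibition of growth is expressed relative to cultures given vehicle only.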

[2] = NCI Yeast Anticancer Drug Screen. Data for the wt1 strain (AID 149);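 further: 0% = growth of vehicle-treated wt1 cultures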; conditions: S. cerevisiae wt1 strain (SPY 50644) growth inhibition, active compounds read high
Summary of the method: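 Each compound is tested on wt1 yeast and the loss of growth versus vehicle gives the inhibition value.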

[3] = NCI Yeast Anticancer Drug Screen. Data for the rad50EPP+ strain (AID 151);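 further: 0% = growth of vehicle-treated control cultures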; conditions: S. cerevisiae rad50 mutant strain, active compounds read high
Summary of the method: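 Compounds were applied to the rad50EPP+ yeast strain, which bears a defined DNA repair alteration, and growth inhibition was determined relative to vehicle-treated cultures.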

[4] = NCI Yeast Anticancer Drug Screen. Data for the mgt1 strain (AID 153); conditions: S. cerevisiae mgt1 mutant growth inhibition, active compounds read high
Summary of the method: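 Strain: mgt1 yeast, one of a set carrying defined DNA damage repair or cell cycle control alterations. Compound-treated growth compared with vehicle.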

[5] = NCI Yeast Anticancer Drug Screen. Data for the rad50 strain (AID 155);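 further: 0% = growth of vehicle-only cultures of the same strain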; conditions: S. cerevisiae rad50 strain growth inhibition, active compounds read high
Summary of the method: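 Vehicle-treated cultures provide the reference for the growth inhibition reported for compound-exposed, repair-deficient yeast.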

[6] = NCI Yeast Anticancer Drug Screen. Data for the mec2-1 strain (AID 157); conditions: S. cerevisiae mec2-1 strain, active compounds read high
Summary of the method: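 Strain: mec2-1 (DNA repair/cell cycle alteration). Compound exposure, then growth measured; inhibition expressed relative to vehicle.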

[7] = NCI Yeast Anticancer Drug Screen. Data for the rad14 strain (AID 159);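 further: 0% = growth of vehicle-treated control cultures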; conditions: S. cerevisiae rad14 strain growth inhibition, active compounds read high
Summary of the method: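 Inhibition of growth is reported for a repair-deficient yeast mutant following compound treatment, calculated relative to cultures that received vehicle.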

[8] = NCI Yeast Anticancer Drug Screen. Data for the sgs1 mgt1 strain (AID 161);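 further: 0% = growth of cultures given vehicle only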; conditions: S. cerevisiae sgs1 mgt1 strain, active compounds read high
Summary of the method: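 Read-out: growth inhibition vs vehicle controls. Cells: mutant yeast strain deficient in DNA damage repair.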

[9] = NCI Yeast Anticancer Drug Screen. Data for the cln2 rad14 strain (AID 165);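 further: 0% = growth equal to vehicle treated cultures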; conditions: S. cerevisiae cln2 rad14 strain, active compounds read high
Summary of the method: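 Compounds are applied to the cln2 rad14 yeast strain, and growth is then compared with that of vehicle-treated cultures to give inhibition.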

[10] = NCI Yeast Anticancer Drug Screen. Data for the bub3 strain (AID 167); conditions: S. cerevisiae bub3 mutant strain, active compounds read high
Summary of the method: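 Mutant yeast screening strain plus compound; vehicle-treated cultures serve as the 0% inhibition reference.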

[11] = NCI Yeast Anticancer Drug Screen. Data for the wt2 strain (AID 169); conditions: S. cerevisiae wt2 strain growth inhibition, active compounds read high
Summary of the method: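 This strain belongs to a panel of yeast strains with defined genetic alterations in DNA damage repair or cell cycle control. Compounds are applied, and growth inhibition is measured against vehicle-treated cultures.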

[12] = NCI Yeast Anticancer Drug Screen. Data for the mlh1 strain (AID 171);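 further: 0% = growth of vehicle-treated control cultures of the same strain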; conditions: S. cerevisiae mlh1 strain growth inhibition, active compounds read high
Summary of the method: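 Growth of the mutant yeast strain after compound exposure, expressed as inhibition relative to vehicle-only controls.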

[13] = NCI Yeast Anticancer Drug Screen. Data for the sgs1 strain (AID 173);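 further: 0% = growth of vehicle-only control cultures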; conditions: S. cerevisiae sgs1 mutant, active compounds read high
Summary of the method: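 Growth of a yeast strain bearing a defined genetic alteration is measured after compound treatment. Inhibition is expressed relative to vehicle-only controls.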

[14] = NCI Yeast Anticancer Drug Screen. Data for the mlh1 rad18 strain (AID 175); conditions: S. cerevisiae mlh1 rad18 strain growth inhibition, active compounds read high
Summary of the method: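 Read-out is yeast growth inhibition, calculated against vehicle-only controls. The compound was applied to a strain engineered with DNA damage repair alterations.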

[15] = NCI Yeast Anticancer Drug Screen. Data for the rad18 strain (AID 177); conditions: S. cerevisiae rad18 mutant growth inhibition, active compounds read high
Summary of the method: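 Growth of the mutant yeast strain after compound exposure, normalised to vehicle-only cultures.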

[16] = at 5.0 µM (retest, dose inferred, filed as 0.5)
[17] = at 50.0 µM (retest, dose inferred, filed as 5.0)

Measured: growth inhibition

O=C1CCC(Cc2ccccc2)CN1 (stereo not drawn)
active: [4]; at 100.0 µM 93% | [8]; [17] 80% | [8]; at 50.0 µM 81.5% | [11]; at 100.0 µM 92% | [12]; at 100.0 µM 90% | [13]; at 100.0 µM 93%
inactive: [1]; at 1.2 µM -1% | [1]; at 3.7 µM -1% | [1]; at 11.0 µM -2% | [1]; at 33.0 µM -3% | [1]; at 100.0 µM 0% | [2]; at 1.2 µM -3% | [2]; at 3.7 µM -2% | [2]; at 11.0 µM 1% | [2]; at 33.0 µM -2% | [2]; at 100.0 µM -1% | [3]; at 1.2 µM -1% | [3]; at 3.7 µM 0% | [3]; at 11.0 µM 12% | [3]; at 33.0 µM 25% | [3]; at 100.0 µM 42% | [4]; at 1.2 µM -1% | [4]; at 3.7 µM -5% | [4]; at 11.0 µM -1% | [4]; at 33.0 µM 68% | [5]; at 1.2 µM -1% | [5]; at 3.7 µM -2% | [5]; [16] 10% | [5]; at 11.0 µM -2% | [5]; at 33.0 µM -3% | [5]; [17] 7% | [5]; at 50.0 µM 7.1% | [5]; at 100.0 µM -1% | [6]; at 1.2 µM -1% | [6]; at 3.7 µM -1% | [6]; [16] -11% | [6]; at 11.0 µM 0% | [6]; at 33.0 µM -1% | [6]; [17] -3% | [6]; at 50.0 µM 19.7% | [6]; at 100.0 µM 3% | [7]; at 1.2 µM -2% | [7]; at 3.7 µM -1% | [7]; at 11.0 µM -2% | [7]; at 33.0 µM -1% | [7]; at 100.0 µM 1% | [8]; [16] 3% | [9]; [16] -2% | [9]; [17] 4% | [9]; at 50.0 µM 0.15% | [10]; at 1.2 µM -4% | [10]; at 3.7 µM -5% | [10]; [16] -11% | [10]; at 11.0 µM -5% | [10]; at 33.0 µM -7% | [10]; [17] -8% | [10]; at 50.0 µM 10.9% | [10]; at 100.0 µM -8% | [11]; at 1.2 µM -3% | [11]; at 3.7 µM 0% | [11]; at 11.0 µM 3% | [11]; at 33.0 µM 50% | [12]; at 1.2 µM -3% | [12]; at 3.7 µM -2% | [12]; at 11.0 µM 0% | [12]; at 33.0 µM 37% | [13]; at 1.2 µM 0% | [13]; at 3.7 µM 1% | [13]; at 11.0 µM 11% | [13]; at 33.0 µM 62% | [14]; [16] -9% | [14]; [17] 1% | [14]; at 50.0 µM 3.7% | [15]; at 1.2 µM 1% | [15]; at 3.7 µM -2% | [15]; at 11.0 µM 4% | [15]; at 33.0 µM 0% | [15]; at 100.0 µM 1%
